# Test results published in publication PMC7862700, “An all-to-all approach to the identification of sequence-specific readers for epigenetic DNA modifications on cytosine”.
# Legend:
# Assay in all cases: DAPPL (digital affinity profiling via proximity ligation, sequencing); 10 mM Tris-HCl pH 7.5, 50 mM NaCl, 1 mM DTT, 4% glycerol, room temperature, 30 min; GST-TFs on glutathione beads, 16-mer random dsDNA library, 0.1% formaldehyde crosslink after washing; high values mean tight binding
# Details in all cases: protein: recombinant; tags: N-terminal GST; dsDNA, one strand shown
# [1] = target: T1, ELK1 (Homo sapiens, UniProt P19419 1-428)
# T1 sequence: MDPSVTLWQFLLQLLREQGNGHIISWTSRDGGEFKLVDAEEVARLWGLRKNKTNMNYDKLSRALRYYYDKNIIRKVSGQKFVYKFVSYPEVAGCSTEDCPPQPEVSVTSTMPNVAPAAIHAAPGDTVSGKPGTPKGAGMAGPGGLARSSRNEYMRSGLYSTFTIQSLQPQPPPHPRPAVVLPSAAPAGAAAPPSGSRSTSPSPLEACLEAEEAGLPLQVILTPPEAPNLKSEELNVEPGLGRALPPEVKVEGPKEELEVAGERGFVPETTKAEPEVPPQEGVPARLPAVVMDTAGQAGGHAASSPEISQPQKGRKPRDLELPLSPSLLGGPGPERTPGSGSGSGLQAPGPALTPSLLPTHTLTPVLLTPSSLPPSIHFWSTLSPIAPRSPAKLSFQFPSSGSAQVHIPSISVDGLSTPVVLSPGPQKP
# Method in brief: (§1)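 Sequencing on an Illumina NextSeq500 followed washing, crosslinking with 0.1% formaldehyde, proximity ligation (BsaI/T4 ligase, 1 h, 37 °C) and PCR amplification of pools that had been incubated for 30 min at room temperature with 200 nmole of a random double-stranded 16-mer DNA library in Tris/NaCl/DTT/glycerol buffer. Each pool held DNA-barcoded human transcription factors, expressed in yeast as GST fusions and captured on glutathione beads, plus a tag-only sample. Binding signal is a hexamer's read frequency for a factor divided by its frequency in the tag-only sample.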
# [2] = target: T2, GABPA (Homo sapiens, UniProt Q06546 1-454)
# T2 sequence: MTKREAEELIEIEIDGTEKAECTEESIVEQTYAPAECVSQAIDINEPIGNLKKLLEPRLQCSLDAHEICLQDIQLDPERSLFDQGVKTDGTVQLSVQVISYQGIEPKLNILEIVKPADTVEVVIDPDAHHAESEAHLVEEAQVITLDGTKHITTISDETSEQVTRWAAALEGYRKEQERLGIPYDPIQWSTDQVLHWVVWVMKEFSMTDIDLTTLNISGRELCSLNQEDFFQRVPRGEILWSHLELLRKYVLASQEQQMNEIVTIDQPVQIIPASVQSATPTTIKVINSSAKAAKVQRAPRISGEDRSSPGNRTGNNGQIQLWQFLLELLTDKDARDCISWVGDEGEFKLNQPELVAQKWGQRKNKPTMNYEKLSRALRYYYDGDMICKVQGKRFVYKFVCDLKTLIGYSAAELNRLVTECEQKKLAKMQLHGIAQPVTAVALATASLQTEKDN
# Method in brief: as §1
# [3] = target: T3, ERG (Homo sapiens, UniProt P11308 1-479)
# T3 sequence: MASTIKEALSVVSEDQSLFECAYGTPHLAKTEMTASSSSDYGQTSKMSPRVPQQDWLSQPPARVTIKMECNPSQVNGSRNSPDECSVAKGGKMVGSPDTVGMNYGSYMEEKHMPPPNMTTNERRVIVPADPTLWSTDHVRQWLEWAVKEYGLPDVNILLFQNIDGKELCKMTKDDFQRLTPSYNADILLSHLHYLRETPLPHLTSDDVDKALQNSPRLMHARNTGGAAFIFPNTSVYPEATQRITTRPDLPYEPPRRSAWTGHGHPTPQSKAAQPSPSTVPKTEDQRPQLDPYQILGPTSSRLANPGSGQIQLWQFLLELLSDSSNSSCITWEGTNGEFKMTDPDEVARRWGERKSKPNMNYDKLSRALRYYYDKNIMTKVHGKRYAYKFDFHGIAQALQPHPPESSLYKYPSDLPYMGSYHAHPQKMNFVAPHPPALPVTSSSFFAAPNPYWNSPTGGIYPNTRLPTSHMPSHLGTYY
# Method in brief: as §1
# [4] = target: ELF1 (Homo sapiens, UniProt P32519 1-619)
# Sequence of ELF1 (P32519 whole entry): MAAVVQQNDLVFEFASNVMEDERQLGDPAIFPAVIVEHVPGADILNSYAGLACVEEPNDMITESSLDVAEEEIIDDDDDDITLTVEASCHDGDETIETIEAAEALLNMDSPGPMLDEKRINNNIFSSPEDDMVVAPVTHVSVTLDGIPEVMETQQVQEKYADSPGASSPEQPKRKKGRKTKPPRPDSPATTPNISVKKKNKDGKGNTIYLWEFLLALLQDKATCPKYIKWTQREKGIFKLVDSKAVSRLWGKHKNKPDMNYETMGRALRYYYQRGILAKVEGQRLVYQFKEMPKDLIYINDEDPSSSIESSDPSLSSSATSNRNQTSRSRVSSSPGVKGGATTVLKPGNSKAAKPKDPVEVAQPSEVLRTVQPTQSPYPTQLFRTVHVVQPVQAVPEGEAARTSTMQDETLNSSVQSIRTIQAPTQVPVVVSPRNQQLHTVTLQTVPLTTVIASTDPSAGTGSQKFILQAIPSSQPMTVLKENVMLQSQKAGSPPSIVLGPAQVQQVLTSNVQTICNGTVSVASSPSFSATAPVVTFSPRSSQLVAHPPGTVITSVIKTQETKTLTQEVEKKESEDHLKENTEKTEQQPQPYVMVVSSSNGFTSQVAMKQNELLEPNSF
# Method in brief: as §1
# [5] = target: T4, EHF (Homo sapiens, UniProt Q9NZC4 1-300)
# T4 sequence: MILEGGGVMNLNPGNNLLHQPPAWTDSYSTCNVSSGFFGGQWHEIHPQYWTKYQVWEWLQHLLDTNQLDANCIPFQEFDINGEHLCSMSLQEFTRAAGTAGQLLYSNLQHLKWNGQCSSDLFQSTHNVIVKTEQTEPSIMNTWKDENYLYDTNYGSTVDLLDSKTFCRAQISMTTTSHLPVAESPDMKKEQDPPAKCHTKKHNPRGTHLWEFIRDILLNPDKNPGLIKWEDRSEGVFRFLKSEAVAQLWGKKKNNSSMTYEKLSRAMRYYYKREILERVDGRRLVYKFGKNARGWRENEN
# Method in brief: as §1
# [6] = target: SPIB (Homo sapiens, UniProt Q01892 1-262)
# Sequence of SPIB (Q01892 whole entry): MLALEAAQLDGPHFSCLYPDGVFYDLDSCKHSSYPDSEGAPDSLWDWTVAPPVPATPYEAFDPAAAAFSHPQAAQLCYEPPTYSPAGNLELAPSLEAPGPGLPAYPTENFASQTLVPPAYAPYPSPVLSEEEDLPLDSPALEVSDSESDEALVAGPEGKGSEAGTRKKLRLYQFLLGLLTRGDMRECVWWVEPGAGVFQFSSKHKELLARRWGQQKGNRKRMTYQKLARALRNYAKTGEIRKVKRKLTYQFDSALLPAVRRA
# Method in brief: as §1
# [7] = target: T5, FEV (Homo sapiens, UniProt Q99581 1-238)
# T5 sequence: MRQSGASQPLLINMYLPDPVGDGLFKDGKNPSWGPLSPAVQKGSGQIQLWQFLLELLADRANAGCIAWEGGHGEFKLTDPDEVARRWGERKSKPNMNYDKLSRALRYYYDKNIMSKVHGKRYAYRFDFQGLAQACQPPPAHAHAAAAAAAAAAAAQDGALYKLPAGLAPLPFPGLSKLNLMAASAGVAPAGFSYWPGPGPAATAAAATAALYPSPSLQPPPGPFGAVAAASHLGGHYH
# Method in brief: as §1
# [8] = target: ETV5 (Homo sapiens, UniProt P41161 1-510)
# Sequence of ETV5 (P41161 whole entry): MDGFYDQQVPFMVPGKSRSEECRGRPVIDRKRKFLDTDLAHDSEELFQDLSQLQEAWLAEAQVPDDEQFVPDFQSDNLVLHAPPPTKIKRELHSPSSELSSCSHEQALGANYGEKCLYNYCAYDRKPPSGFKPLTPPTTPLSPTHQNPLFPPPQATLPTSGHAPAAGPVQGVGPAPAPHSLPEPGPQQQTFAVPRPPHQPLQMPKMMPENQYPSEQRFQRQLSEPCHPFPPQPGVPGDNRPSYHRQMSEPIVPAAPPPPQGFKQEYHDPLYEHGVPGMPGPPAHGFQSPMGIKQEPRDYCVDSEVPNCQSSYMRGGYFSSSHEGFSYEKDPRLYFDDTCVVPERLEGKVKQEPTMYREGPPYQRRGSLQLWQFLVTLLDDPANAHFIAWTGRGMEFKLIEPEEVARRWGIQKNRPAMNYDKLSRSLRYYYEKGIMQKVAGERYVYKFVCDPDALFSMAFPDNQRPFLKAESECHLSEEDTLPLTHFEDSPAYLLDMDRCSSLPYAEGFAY
# Method in brief: as §1
# [9] = target: ELF4 (Homo sapiens, UniProt Q99607 1-663)
# Sequence of ELF4 (Q99607 whole entry): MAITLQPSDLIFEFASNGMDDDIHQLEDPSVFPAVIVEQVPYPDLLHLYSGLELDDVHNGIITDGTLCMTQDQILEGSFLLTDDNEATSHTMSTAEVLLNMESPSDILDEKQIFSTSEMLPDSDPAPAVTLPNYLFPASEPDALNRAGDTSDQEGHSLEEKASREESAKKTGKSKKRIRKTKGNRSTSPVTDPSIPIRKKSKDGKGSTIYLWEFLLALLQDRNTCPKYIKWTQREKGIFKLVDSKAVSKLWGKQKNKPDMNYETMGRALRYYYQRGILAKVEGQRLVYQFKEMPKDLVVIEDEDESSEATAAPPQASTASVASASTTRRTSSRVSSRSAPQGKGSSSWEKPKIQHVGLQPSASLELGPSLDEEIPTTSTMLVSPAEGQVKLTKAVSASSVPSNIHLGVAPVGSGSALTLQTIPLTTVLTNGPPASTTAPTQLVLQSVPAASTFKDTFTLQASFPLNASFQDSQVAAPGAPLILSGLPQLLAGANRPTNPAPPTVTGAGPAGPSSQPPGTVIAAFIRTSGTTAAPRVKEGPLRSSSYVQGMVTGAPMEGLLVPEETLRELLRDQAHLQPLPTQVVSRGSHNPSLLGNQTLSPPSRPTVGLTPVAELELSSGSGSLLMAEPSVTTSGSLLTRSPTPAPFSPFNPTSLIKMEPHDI
# Method in brief: as §1
# [10] = target: T6, ELK4 (Homo sapiens, UniProt P28324-2 1-405)
# T6 sequence: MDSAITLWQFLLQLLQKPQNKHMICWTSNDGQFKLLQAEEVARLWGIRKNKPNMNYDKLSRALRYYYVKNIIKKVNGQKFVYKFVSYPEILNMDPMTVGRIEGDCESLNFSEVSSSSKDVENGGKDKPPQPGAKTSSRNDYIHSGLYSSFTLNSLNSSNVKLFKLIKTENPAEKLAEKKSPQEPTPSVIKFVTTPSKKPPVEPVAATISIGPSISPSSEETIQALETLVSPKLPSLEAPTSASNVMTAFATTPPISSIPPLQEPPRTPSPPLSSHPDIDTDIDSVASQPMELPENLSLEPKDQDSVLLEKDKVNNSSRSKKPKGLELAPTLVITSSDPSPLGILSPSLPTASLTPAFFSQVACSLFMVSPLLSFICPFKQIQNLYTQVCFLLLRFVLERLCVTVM
# Method in brief: as §1
# [11] = target: T7, ETV2 (Homo sapiens, UniProt O00321 1-342)
# T7 sequence: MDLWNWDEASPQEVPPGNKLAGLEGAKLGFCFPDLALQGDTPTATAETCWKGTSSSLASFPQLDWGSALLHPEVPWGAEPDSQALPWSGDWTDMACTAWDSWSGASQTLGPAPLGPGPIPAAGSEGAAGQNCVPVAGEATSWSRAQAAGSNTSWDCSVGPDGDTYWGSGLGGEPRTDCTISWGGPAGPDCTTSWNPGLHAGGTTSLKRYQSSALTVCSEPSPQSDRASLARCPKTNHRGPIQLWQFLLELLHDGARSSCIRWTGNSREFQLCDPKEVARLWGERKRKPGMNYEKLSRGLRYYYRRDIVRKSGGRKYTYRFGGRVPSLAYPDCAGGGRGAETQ
# Method in brief: as §1
# [12] = target: ETV1 (Homo sapiens, UniProt P50549 1-477)
# Sequence of ETV1 (P50549 whole entry): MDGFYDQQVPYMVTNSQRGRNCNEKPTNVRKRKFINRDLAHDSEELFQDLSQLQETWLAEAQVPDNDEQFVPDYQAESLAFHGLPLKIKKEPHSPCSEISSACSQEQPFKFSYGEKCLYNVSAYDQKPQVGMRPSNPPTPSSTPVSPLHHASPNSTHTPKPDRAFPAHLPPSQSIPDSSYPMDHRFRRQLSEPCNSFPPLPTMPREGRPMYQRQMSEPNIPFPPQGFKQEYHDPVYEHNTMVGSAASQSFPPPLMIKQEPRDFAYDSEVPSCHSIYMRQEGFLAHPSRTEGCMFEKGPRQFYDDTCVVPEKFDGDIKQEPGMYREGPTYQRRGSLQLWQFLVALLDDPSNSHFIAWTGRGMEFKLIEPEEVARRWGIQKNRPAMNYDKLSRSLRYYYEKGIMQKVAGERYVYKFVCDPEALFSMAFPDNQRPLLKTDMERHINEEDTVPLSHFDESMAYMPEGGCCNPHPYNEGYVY
# Method in brief: as §1
# [13] = target: T8, ERF (Homo sapiens, UniProt P50548 1-548)
# T8 sequence: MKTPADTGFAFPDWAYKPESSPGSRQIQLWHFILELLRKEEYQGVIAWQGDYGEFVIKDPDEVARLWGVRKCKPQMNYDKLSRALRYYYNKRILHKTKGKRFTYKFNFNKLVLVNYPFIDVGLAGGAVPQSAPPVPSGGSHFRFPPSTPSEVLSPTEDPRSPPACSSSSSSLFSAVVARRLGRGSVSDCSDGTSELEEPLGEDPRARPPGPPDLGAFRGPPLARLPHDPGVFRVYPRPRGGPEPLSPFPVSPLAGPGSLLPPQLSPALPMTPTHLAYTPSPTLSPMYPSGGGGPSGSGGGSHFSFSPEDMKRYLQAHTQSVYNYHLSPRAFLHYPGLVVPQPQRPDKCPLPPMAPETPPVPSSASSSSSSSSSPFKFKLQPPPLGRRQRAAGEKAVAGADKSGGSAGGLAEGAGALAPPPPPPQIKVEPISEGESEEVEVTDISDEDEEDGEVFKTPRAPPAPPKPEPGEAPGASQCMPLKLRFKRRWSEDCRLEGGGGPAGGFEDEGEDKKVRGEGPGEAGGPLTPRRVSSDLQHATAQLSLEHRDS
# Method in brief: as §1
# [14] = target: T9, ETV3L (Homo sapiens, UniProt Q6ZN32 1-361)
# T9 sequence: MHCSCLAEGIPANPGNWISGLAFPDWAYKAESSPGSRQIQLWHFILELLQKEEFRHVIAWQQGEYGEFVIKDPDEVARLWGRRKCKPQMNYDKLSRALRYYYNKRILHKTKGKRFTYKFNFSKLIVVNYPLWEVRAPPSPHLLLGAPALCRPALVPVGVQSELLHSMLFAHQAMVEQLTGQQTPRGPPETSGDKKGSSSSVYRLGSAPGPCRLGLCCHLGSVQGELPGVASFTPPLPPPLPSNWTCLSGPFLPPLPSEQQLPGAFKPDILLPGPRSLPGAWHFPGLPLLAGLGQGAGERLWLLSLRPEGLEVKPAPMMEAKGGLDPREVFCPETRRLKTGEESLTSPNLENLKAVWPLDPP
# Method in brief: as §1
# [15] = target: T10, ETS2 (Homo sapiens, UniProt P15036 1-469)
# T10 sequence: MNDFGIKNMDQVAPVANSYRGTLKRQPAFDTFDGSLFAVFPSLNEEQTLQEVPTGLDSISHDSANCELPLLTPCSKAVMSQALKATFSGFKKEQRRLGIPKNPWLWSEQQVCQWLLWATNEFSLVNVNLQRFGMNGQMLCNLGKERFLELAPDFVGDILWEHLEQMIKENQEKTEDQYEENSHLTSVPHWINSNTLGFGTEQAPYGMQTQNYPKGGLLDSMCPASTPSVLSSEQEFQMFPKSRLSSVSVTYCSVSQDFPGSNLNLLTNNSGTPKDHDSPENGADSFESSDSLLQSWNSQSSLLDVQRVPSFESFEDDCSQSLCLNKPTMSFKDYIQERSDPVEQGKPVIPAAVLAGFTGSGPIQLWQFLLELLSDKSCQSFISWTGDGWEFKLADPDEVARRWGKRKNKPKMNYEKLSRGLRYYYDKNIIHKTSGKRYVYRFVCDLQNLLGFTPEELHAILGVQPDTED
# Method in brief: as §1
# [16] = target: T11, SPDEF (Homo sapiens, UniProt O95238 1-335)
# T11 sequence: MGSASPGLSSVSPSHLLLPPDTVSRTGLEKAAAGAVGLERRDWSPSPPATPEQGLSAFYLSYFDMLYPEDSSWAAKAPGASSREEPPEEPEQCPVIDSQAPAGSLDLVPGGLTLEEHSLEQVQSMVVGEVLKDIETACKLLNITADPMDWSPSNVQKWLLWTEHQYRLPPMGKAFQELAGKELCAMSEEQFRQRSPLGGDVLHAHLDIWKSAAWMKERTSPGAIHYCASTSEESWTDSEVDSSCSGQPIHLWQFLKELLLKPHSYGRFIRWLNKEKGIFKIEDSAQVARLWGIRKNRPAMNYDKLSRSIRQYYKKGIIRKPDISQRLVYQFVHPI
# Method in brief: as §1
# [17] = target: T12, ETV7 (Homo sapiens, UniProt Q9Y603 1-341)
# T12 sequence: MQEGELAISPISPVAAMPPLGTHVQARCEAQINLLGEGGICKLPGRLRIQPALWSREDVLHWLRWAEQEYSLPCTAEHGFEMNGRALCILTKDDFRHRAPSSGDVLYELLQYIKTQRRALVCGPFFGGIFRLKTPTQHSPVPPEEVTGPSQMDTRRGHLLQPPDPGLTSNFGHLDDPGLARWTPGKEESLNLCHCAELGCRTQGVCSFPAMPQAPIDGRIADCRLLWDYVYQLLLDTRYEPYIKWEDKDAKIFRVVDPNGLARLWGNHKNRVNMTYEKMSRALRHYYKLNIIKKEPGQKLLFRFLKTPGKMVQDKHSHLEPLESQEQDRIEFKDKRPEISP
# Method in brief: as §1
# [18] = target: T13, ETV3 (Homo sapiens, UniProt P41162-2 1-143)
# T13 sequence: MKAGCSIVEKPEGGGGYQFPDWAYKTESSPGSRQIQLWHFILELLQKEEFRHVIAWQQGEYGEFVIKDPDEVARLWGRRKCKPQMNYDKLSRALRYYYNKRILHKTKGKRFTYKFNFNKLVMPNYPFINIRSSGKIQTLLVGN
# Method in brief: as §1
# [19] = target: ETV6 (Homo sapiens, UniProt P41212 1-452)
# Sequence of ETV6 (P41212 whole entry): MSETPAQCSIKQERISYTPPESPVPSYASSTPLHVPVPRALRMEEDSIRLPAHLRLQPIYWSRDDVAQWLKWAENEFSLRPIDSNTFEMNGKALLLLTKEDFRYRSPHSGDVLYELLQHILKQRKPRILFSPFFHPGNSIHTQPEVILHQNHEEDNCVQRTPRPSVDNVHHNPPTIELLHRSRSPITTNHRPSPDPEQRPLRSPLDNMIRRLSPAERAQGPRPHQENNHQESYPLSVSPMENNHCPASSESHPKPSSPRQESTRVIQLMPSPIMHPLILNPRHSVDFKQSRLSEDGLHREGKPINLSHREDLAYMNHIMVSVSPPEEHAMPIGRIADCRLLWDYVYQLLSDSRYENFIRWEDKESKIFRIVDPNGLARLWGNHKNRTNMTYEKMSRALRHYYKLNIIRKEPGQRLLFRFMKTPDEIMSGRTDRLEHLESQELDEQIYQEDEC
# Method in brief: as §1
sequence,measurement,setting,value
TGGGGT,binding signal,[1],"1.05 fold enrichment (6-mer frequency, TF over GST control)"
same,binding signal,[2],"1.12 fold enrichment (6-mer frequency, TF over GST control)"
same,binding signal,[3],"1.1 fold enrichment (6-mer frequency, TF over GST control)"
same,binding signal,[4],"1.09 fold enrichment (6-mer frequency, TF over GST control)"
same,binding signal,[5],"1.03 fold enrichment (6-mer frequency, TF over GST control)"
same,binding signal,[6],"1.09 fold enrichment (6-mer frequency, TF over GST control)"
same,binding signal,[7],"1.02 fold enrichment (6-mer frequency, TF over GST control)"
same,binding signal,[8],"1.13 fold enrichment (6-mer frequency, TF over GST control)"
same,binding signal,[9],"1.08 fold enrichment (6-mer frequency, TF over GST control)"
same,binding signal,[10],"1.21 fold enrichment (6-mer frequency, TF over GST control)"
same,binding signal,[11],"1.08 fold enrichment (6-mer frequency, TF over GST control)"
same,binding signal,[12],"1.14 fold enrichment (6-mer frequency, TF over GST control)"
same,binding signal,[13],"1.02 fold enrichment (6-mer frequency, TF over GST control)"
same,binding signal,[14],"1.2 fold enrichment (6-mer frequency, TF over GST control)"
same,binding signal,[15],"1.2 fold enrichment (6-mer frequency, TF over GST control)"
same,binding signal,[16],"1.08 fold enrichment (6-mer frequency, TF over GST control)"
same,binding signal,[17],"1.05 fold enrichment (6-mer frequency, TF over GST control)"
same,binding signal,[18],"1.14 fold enrichment (6-mer frequency, TF over GST control)"
same,binding signal,[19],"1.09 fold enrichment (6-mer frequency, TF over GST control)"
